Consider 19 molecules from PMC11062922 (Nature Chemical Biology, 2023).

The structures appear in SMILES notation. Read-outs that look alike come from different tables or passages of the source.

Common to all, as to design: species or system human, MV4-11 + K-562 + COLO205 + SK-N-BE2 + OVCAR-8
The test system of one experiment is BTK. The note with it: read-out: apparent Kd; compound concentrations: 100 nM and 1000 nM (sheet 'Samples'), CATDS: 1.9599592223560901E-2; n = 1.
The next experiment deals with MAPK14. The note with it: read-out: apparent Kd, compound concentrations: 100 nM and 1000 nM (sheet 'Samples'), n = 1.
The subject of another experiment is PAK6. The note with it: read-out: apparent Kd; compound concentrations: 100 nM and 1000 nM (sheet 'Samples'), CATDS: 1.7508305071041501E-2; n = 1.
A further experiment has as its system PTK6. The note with it: read-out: apparent Kd; compound concentrations: 100 nM and 1000 nM (sheet 'Samples'), CATDS: 1.9530380694073899E-2; n = 1.
Another experiment concerns TTK. The note with it: read-out: apparent Kd, n = 1.
A further experiment deals with MAP3K11. The note with it: read-out: apparent Kd; compound concentrations:100 nM and 1000 nM (sheet 'Samples'); n = 1.
A further experiment concerns CDC42BPB. The note with it: read-out: apparent Kd; compound concentrations:100 nM and 1000 nM (sheet 'Samples'); n = 1.
The test system of a further experiment is PRKCA. The note with it: read-out: apparent Kd, n = 1.
The subject of the next experiment is RPS6KB1. The note with it: read-out: apparent Kd, n = 1.
The test system of another experiment is CIT. The note with it: read-out: apparent Kd; compound concentrations:100 nM and 1000 nM (sheet 'Samples'); n = 1.
In a further experiment the test system is PIK3CD. The note with it: read-out: apparent Kd, n = 1.
Another experiment deals with RPS6KA3. The note with it: read-out: apparent Kd, n = 1.
Another experiment has as its system NUAK2. The note with it: read-out: apparent Kd, compound concentrations: 100 nM and 1000 nM (sheet 'Samples'), n = 1.
The next experiment deals with AURKB. The note with it: read-out: apparent Kd; compound concentrations: 100 nM and 1000 nM (sheet 'Samples'), CATDS: 1.80896314222295E-2; n = 1.
Setting [1] is: compound concentrations:100 nM and 1000 nM (sheet 'Samples').

Turning to `Cl.Cn1c(=O)c(Cc2ccccc2F)cc2cnc(NC3CCOCC3)nc21` [RO3305377-001], the potency estimated from few doses in the experiment on BTK is 1180 nM; with MAPK14 (CATDS: 8.5761159080735103E-2), 105 nM; in the experiment with PAK6, 1640 nM; in the experiment with PTK6, 1190 nM.

On to `NS(=O)(=O)c1ccc(N/N=C2\C(=O)Nc3ccc4ncccc4c32)cc1` [GW305178X], for which the potency estimated from few doses in the experiment with TTK (compound concentrations: 100 nM and 1000 nM (sheet 'Samples'), CATDS: 4.7574405243594603E-2) was 1130 nM.

For the molecule `O=C(Nc1n[nH]c2nc(-c3ccccc3O)ccc12)C1CC1` [SB-711880], in the experiment with MAP3K11, the potency estimated from few doses was 1520 nM.

On to `CN[C@H](C#Cc1c(F)ccc2c1/C(=C/c1[nH]ccc1OC)C(=O)N2)CO.Cl` [RO0283049-001], for which the potency estimated from few doses in the experiment on TTK (compound concentrations: 100 nM and 1000 nM (sheet 'Samples'), CATDS: 1.9624563492428401E-2) was 2080 nM.

For `CCn1c(-c2nonc2N)nc2cncc(Br)c21` [SB-738004], the potency estimated from few doses with CDC42BPB was 1970 nM; in the experiment with PRKCA (setting [1]), 1290 nM; in the experiment on RPS6KB1 (setting [1]), 360 nM.

In the case of `Cl.Nc1nc(-c2ccc3c(c2)C(=Cc2cc(Br)c(O)c(Br)c2)C(=O)N3)cs1` [GW407323A], in the experiment with TTK (compound concentrations: 100 nM and 1000 nM (sheet 'Samples'), CATDS: 2.7527023575449099E-2), the potency estimated from few doses is 2150 nM.

For `CCn1c(-c2nonc2N)nc2cncc(C(=O)N3CC[C@H](N)C3)c21.Cl` [SB-772077-B], the potency estimated from few doses was 932 nM with CDC42BPB, 1450 nM in the experiment with CIT, 826 nM in the experiment with PRKCA (setting [1]) and 93.8 nM in the experiment on RPS6KB1 (setting [1]).

With `NS(=O)(=O)c1ccc(N/C=C2\C(=O)Nc3ccc4ncsc4c32)cc1` [GW297361X], the potency estimated from few doses in the experiment with TTK (compound concentrations: 100 nM and 1000 nM (sheet 'Samples'), CATDS: 3.2979280004825598E-2) is 1400 nM.

`COc1ccc(Nc2nccc(NCCNC(=O)Nc3cc(C)ccc3C)n2)cc1` [GSK1379899A]: the potency estimated from few doses with PIK3CD (compound concentrations: 100 nM and 1000 nM (sheet 'Samples'), CATDS: 0.14570623002858099) was 175 nM.

Regarding `CC(C)(CO)CNC(=O)c1ccc2c(c1)/C(=N/Nc1ccc(S(N)(=O)=O)cc1)C(=O)N2` [GW301784X], in the experiment on TTK (setting [1]), the potency estimated from few doses was 983 nM.

As to `Cl.Cl.NC[C@H](CC1CCCCC1)NC(=O)c1ccc(-c2ccnc3[nH]ccc23)s1.NC[C@H](CC1CCCCC1)NC(=O)c1ccc(-c2ccnc3[nH]ccc23)s1` [GSK1581428A], the values for the potency estimated from few doses with CDC42BPB, with PRKCA (setting [1]) and in the experiment on RPS6KB1 (setting [1]) were 10.5 nM, 2080 nM and 179 nM, respectively.

On to `COc1cc[nH]c1/C=C1\C(=O)Nc2ccc(F)c(C#C[C@@H](O)[C@@H](N)[C@@H](C)O)c21` [RO0283120-000], for which, in the experiment with TTK (setting [1]), the potency estimated from few doses was 1180 nM.

As for `CNCC1CCn2c(c(C3=C(c4cn(C)c5ccccc45)C(=O)NC3=O)c3ccccc32)C1` (stereo not drawn) [RO0318676-000], the potency estimated from few doses in the experiment with PRKCA (compound concentrations: 100 nM and 1000 nM (sheet 'Samples'), CATDS: 0.32206529387914401) was 11.4 nM; with RPS6KA3 (compound concentrations: 100 nM and 1000 nM (sheet 'Samples'), CATDS: 2.8652335073443402E-2), 1620 nM; in the experiment on RPS6KB1 (compound concentrations: 100 nM and 1000 nM (sheet 'Samples'), CATDS: 3.9813258984907299E-2) it was 600 nM.

In the case of `COc1cc[nH]c1/C=C1\C(=O)Nc2ccc([N+](=O)[O-])c(N3CC[C@@H](O)C3)c21` [RO0504985-000], in the experiment with NUAK2 (CATDS: 3.1931655972065397E-2), the potency estimated from few doses is 1490 nM.

On to `NS(=O)(=O)c1ccc(NC=C2C(=O)Nc3ccc4ncsc4c32)cc1` [GW589933X], for which the potency estimated from few doses is 1370 nM with AURKB; 1420 nM in the experiment on NUAK2 (CATDS: 1.7918277394981801E-2); 817 nM in the experiment with TTK (compound concentrations: 100 nM and 1000 nM (sheet 'Samples'), CATDS: 2.1205991954571499E-2).

Turning to `Cl.Cn1cc(C2=C(c3c4n(c5ccccc35)CCNC4)C(=O)NC2=O)c2ccccc21` [RO0318365-001], in the experiment with PRKCA (compound concentrations: 100 nM and 1000 nM (sheet 'Samples'), CATDS: 4.6045234882761202E-2), the potency estimated from few doses is 2150 nM.

Regarding `Cc1occc1-c1nc(N)c(OC[C@@H](N)Cc2c[nH]c3ccccc23)cc1-c1cc2c(C)n[nH]c2cn1` [GSK1660450B], the potency estimated from few doses in the experiment with CDC42BPB was 106 nM; with CIT, 135 nM; in the experiment with PIK3CD (setting [1]) it was 8.67 nM; in the experiment on PRKCA (setting [1]), 40 nM; with RPS6KA3 (setting [1]) it was 861 nM; in the experiment with RPS6KB1 (setting [1]) it was 112 nM.

For the molecule `CCC(CC)(CC)n1cnc2c(N)ncnc21` [SKF-97620], the potency estimated from few doses in the experiment with MAPK14 (CATDS: 3.1976912509304997E-2) was 857 nM; in the experiment with PIK3CD (compound concentrations: 100 nM and 1000 nM (sheet 'Samples'), CATDS: 0.27263149415517701), 20.5 nM.

As to `CN(C)c1ccc2c(c1)/C(=C/Nc1ccc(S(N)(=O)=O)cc1)C(=O)N2` [GW416469X], the potency estimated from few doses in the experiment on PIK3CD (compound concentrations: 100 nM and 1000 nM (sheet 'Samples'), CATDS: 0.23489654545894101) was 138 nM.
